Only some compounds are listed: those with a hit (about 14% of all), similar ones and a draw of the others.
HCMV inh = human cytomegalovirus inhibition; HFF cells, HCMV-luciferase reporter, 72 h; hits give low values; 4.5% of 410,000 active; activity change, negative = inhibition, % at 57.5 µM; AID 1259415; in the data active = activity change below about -60%; inconclusive = no clear call, values can overlap the other calls; inactive = above about -39%
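Screen run at 2 compound doses on HFFs infected with reporter HCMV, MOI 1 PFU/cell. Luciferase activity from cell lysates at 72 h post infection gave inhibition relative to buffer-only and Salinomycin wells.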
Sm TGR block = inhibitors of Schistosoma mansoni thioredoxin glutathione reductase. Potency, µM (doses to about 114 µM), for inactives: at the highest dose activity change, negative = inhibition, hits mostly inhibitors. 3% of 360,000 active. purified TGR, DTNB reduction, TNB absorbance 405 nm. Q962Y6; also: potency is read from the fitted curve at half-maximal effect; nearly all actives have a fitted effect of over 60% in size
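First, TGR (20 nM dispensed) and NADPH were mixed with compound. Second, a 15 min room-temperature incubation followed. Third, further NADPH and then DTNB were added to start the reaction. Finally, TNB absorbance was monitored kinetically.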
Pf growth 48h = inhibits P. falciparum growth in the first generation, 48 h | P. falciparum luciferase growth in erythrocytes, 48 h | Potency, µM (doses to about 28.7 µM), for the others: top-dose activity change, negative = inhibition, actives largely listed as inhibitors | 5.9% of 310,000 active | AID 504832; also: potency is read from the fitted curve at half-maximal effect
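In quantitative HTS format, infected erythrocytes bearing luciferase-reporter parasites were treated for a single generation at 37 C. Luminescence after adding detection reagent served as the growth measure.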
Pf growth 96h = P. falciparum growth inhibition at 96 hour, primary screen for plastid delayed-death inhibitors; 6.9% of 320,000 active; Potency, µM (highest dose often 28.7 µM), for the others: top-dose activity change, negative = inhibition, most hits filed as inhibitors; AID 504834; P. falciparum luciferase reporter growth, 96 h; also: potency is read from the fitted curve at half-maximal effect
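Readout is luminescence from an integrated firefly luciferase in P. falciparum. Red cells, 2% hematocrit and 0.05% parasitemia final, were cultured with compound through two parasite generations (96 hours) at 37 C, 5% CO2.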
FBPA Giardia inh = inhibitors of Giardia lamblia fructose-1,6-bisphosphate aldolase; A8B2U2; Potency, µM (doses to about 59.6 µM), for the others: at the highest dose activity, negative = inhibition, actives largely listed as inhibitors; 0.71% of 290,000 active; purified Giardia FBPA; AID 2451; also: potency is read from the fitted curve at half-maximal effect; nearly all actives have a fitted effect of over 55% in size
Target sequence (A8B2U2 whole entry, looked up): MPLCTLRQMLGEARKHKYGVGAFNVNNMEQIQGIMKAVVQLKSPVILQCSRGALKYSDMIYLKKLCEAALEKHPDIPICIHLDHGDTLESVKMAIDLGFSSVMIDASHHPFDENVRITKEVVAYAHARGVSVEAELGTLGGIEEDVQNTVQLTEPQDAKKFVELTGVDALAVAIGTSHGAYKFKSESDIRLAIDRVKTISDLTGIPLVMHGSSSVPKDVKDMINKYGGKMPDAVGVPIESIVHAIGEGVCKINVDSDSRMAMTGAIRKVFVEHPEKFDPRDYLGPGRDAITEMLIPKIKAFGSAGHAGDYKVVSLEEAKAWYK
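Giardia FBPA (40 nM reagent) was preincubated 10 min at RT with compound (up to 57.5 uM final), then substrate plus GAPDH/TPI/NAD/arsenate coupling system with diaphorase/resazurin was added; resorufin fluorescence (525/598 nm) was read after 20 min.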
* hit, by the source's call; ? = inconclusive; . = no result given; [ ] = another dose, or the depositor's remark. Unless noted, calls follow the shape of the dose curve; as a rule, active = well fitted curve in the direction sought with a large enough effect; inconclusive = small, poorly fitted or top-dose-only effect, or another doubt; inactive = no such curve, though single readings can be large; an effect the other way counts as inactive or inconclusive. % is scaled to controls: 0 for no effect and ±100 for the full control effect.

SMILES	HCMV inh	Sm TGR block	Pf growth 48h	Pf growth 96h	FBPA Giardia inh
C=CCc1cc(Cl)ccc1OCCCNCCO	?	-18%	9.3µM*	66%	-27%
COCCn1c(=O)c(-c2ccc(OC)cc2)nc2cnc(Oc3ccc(OC)cc3)nc21	.	.	.	.	-1%
CCOC(=O)c1c(S(=O)(=O)NCC(=O)Nc2cccc(C)c2)c(C)n(C)c1C	8	18%	-25%	4.1µM*	.
O=C(O)c1nn(CCOc2c(Cl)cccc2Cl)c(=O)c2ccccc12	-75*	2%	-2%	39%	9%
COc1ccc(NC2Oc3cc4c(cc3C(c3cc(OC)c(OC)c(OC)c3)C2C)OCO4)cc1 (centres undefined)	-77*	.	.	.	.
Cn1cc(CNCc2cn[nH]c2-c2ccc(F)cc2)c(-c2ccc3c(c2)OCCO3)n1	-28	-16%	15%	-5%	3%
COc1ccc(OC)c(NC(=O)Cn2cc(C=O)c3ccccc32)c1	-11	.	0%	?	-3%
C[C@@H]1CC=C[C@H]2[C@H]1C(=O)N(Cc1ccccc1)[C@H]2c1ccoc1	-30	20µM*	15%	-21%	-2%
CCOC(=O)N1CCN(/[N+]([O-])=N/Oc2ccc([N+](=O)[O-])cc2[N+](=O)[O-])CC1C (centres undefined)	.	.	.	.	4%
COc1ccc(CN2CCN(Cc3cccn3-c3ncccn3)CC2CCO)c(C)c1C (centres undefined)	-12	-24%	?	?	1%
COc1ccc2c(c1)[C@]1(C)CCC(=O)C[C@H]1CC2	.	.	.	.	-2%
CCCCCN1CN(S(=O)(=O)c2cccs2)c2nc3ccccc3nc21	-36	4%	?	?	-6%
CCCN1CCc2c(sc3nc(SCC)n(-c4ccc(OC)cc4)c(=O)c23)C1	.	3%	5.9µM*	0.59µM*	-6%
COC(=O)C1=C(N)Oc2cc(C)n(Cc3cccnc3)c(=O)c2C1c1ccc(OC)c(OC)c1 (centres undefined)	28	4%	-18%	-13%	2%
Cc1cccc(C)c1NC(=O)CN(C)C(=O)c1ccc(-c2cccc(C(F)(F)F)c2)o1	-32	?	12µM*	?	.
CCCCn1c(N)c(N(CCC(C)C)C(=O)CCCc2nc3ccccc3s2)c(=O)[nH]c1=O	26	-3%	-6%	15µM*	-2%
O=C(c1cc(-c2ccc(Br)cc2)nc2ccccc12)N1CCC1	21	-22%	3.3µM*	4.1µM*	.
CCOC(=O)C1=C(Cn2cnc3ccccc32)NC(=O)NC1c1ccc(OC)cc1 (centres undefined)	-23	-36%	.	?	4%
O=C1NCCN(Cc2ccoc2)C1CC(=O)N(Cc1ccccc1)CC1CCC1 (centres undefined)	-27	10µM*	16%	?	-4%
CC(C)N(Cc1cnn(C)c1)Cc1nc(COc2ccccc2)no1	47	-25%	-17%	77%	0%
CC1CCN(S(=O)(=O)c2ccc(S(=O)(=O)NCC3COCCO3)cc2)CC1 (centres undefined)	5	-3%	-3%	.	1%
O=C(CCOc1ccccc1)Nc1ccnn1C1CCN(CCc2ccccc2)CC1	-33	-2%	-21%	13µM*	-3%
CCOC(=O)Nc1c(C)n(C)n(-c2ccccc2)c1=O	18	-30%	14%	.	0%
CCOC(=O)N1CCc2c(sc(NCc3cccs3)c2C(=O)Nc2cc(OC)ccc2OC)C1	-14	-33%	.	.	.
COc1ccc(-c2csc(C(C)(O)c3ccccc3)n2)cn1 (centres undefined)	0	.	.	.	.
SMILES	HCMV inh	Sm TGR block	Pf growth 48h	Pf growth 96h	FBPA Giardia inh
Cc1nc(NC(=O)/C=C/c2ccc(Cl)cc2Cl)sc1C(=O)N(C)C	-61*	4%	15%	?	1%
O=C(Nc1nc(-c2ccccn2)cs1)C1CCCC1	10	-9%	?	?	-25%
CCN(CC)S(=O)(=O)c1nnc(NC(=O)COc2ccc(Cl)cc2)s1	0	-2%	.	.	.
CC1CCC(C(C)C)C(OCC(O)CNC(C)(C)C)C1 (centres undefined)	-76*	-1%	?	5.2µM*	-1%
CCOC(=O)c1sc2nc(CC(=O)OC)nc(NCCN(CC)CC)c2c1C	-31	-16%	.	?	5%
C=C(C(C)=O)C(O)c1ccc(Cl)cc1 (centres undefined)	.	.	.	.	-1%
CCC(C)(C)C1CCC(=NNC(=S)Nc2ccccc2)CC1 (centres undefined)	-4	2%	?	4%	-3%
COc1ccc(-c2csc(N3CCN(c4cc(C)nc5ccccc45)CC3)n2)cc1OC	-112*	.	?	?	-9%
Cc1cccc(-c2nnc3sc(-c4ccccc4)nn23)c1	-2	-25%	14%	2.3µM*	3%
CCCc1cc(=O)oc2cc(OC(C)C(=O)NCc3ccccn3)c(Cl)cc12 (centres undefined)	-9	11%	-8%	10µM*	.
Cc1ccc(NC(=O)COC(=O)C(NS(=O)(=O)c2ccc(Cl)cc2)C(C)O)cc1C (centres undefined)	-27	45µM*	?	?	1%
COc1cc(CNc2ncnc3c2ncn3[C@H]2CN(Cc3ccncc3)C[C@@H](CO)O2)cc(OC)c1OC	-28	.	.	.	.
CCC(=O)Nc1ccc2nc(SCCOc3ccc(C)cc3OC)sc2c1	-21	0%	.	.	.
C=CCN1C(=O)/C(=C/c2cc(C)n(-c3cccnc3)c2C)C(=O)NC1=S	-14	?	-6%	23%	?
COc1ccc(C(=O)Nc2ccc3c(c2)OCCO3)cc1	61	-2%	276%	?	-22%
CC(C)(C)NCc1cc(Cl)ccc1OCc1ccccc1F	?	65%	-17%[5.75 µM]	8.3µM*	-1%
Cc1ccc(S(=O)(=O)c2nc(NCCN(C)C)sc2Cl)cc1	?	-19%	.	?	8%
S=C(NCc1ccncc1)Nc1ccc(Br)cc1Cl	-36	35µM*	-11%	-7%	.
Cc1cc(Br)ccc1NC(=O)c1sc2nc3n(c(=O)c2c1C)CCCC3	-33	22µM*	.	.	.
CNC(=O)/C(=C\c1ccco1)NC(=O)c1ccco1	-7	?	9.3µM*	0%	6%
Cc1csc2ncc(C(=O)NCc3ccco3)c(=O)n12	-26	45µM*	-5%	46%	-1%
Cc1nc(SCC(=O)OC(C)(C)C)c2c3c(sc2n1)CCCC3	-3	1%	.	.	.
